Compounds without any hit were thinned out: in the full panel of roughly 83,000, 20% have a hit.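 Single-dose data. Exposure time 48 hours. Values below 10 considered active.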 Unmarked numbers belong to inactive results. Active and inactive are the calls of the source.

The subject of this test is MDA-MB-468 breast. Nature of the test: NCI-60 one-dose screen, 48 h (100 = growth as untreated, 0 = no growth, -100 = all killed). The settings on record: 10 µM unless noted.
As to `CN(C)c1cccc2c(S(=O)(=O)/N=C(\N)Nc3nc4ccccc4s3)cccc12`, the growth was -8.02% (active). Regarding `CCCCN(CC)CCCCCCCCCCN1CCCc2cc(OC)ccc21`, the growth was 40.8%. For `COC(=O)c1ccc(NC(N)=NCCC(C)(C)c2ccc(C(F)(F)F)cc2)nc1`, the growth was -14.2% (active). `CCOC(=O)c1ccccc1-c1c2ccc(=[N+](C)C)cc-2oc2cc(N(C)C)ccc12`: the growth was -17.9% (active).

Values taken from PubChem BioAssay (NCI).
